aSyn yeast inh – rescues yeast growth from alpha-synuclein toxicity | Yeast expressing alpha-synuclein, growth rescue, BacTiter-Glo, 24 h | Potency, µM (series often up to 46.1 µM), hits mostly activators | hit rate 0.14% among 370,000; note: nearly all actives have a fitted effect of over 65% in size
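Rescue of yeast growth: cells expressing toxic alpha-synuclein, induced in galactose at OD600 0.02, incubated with compound 24 h at 30 C. ATP luminescence quantified growth; inhibitors of toxicity appear as activators.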
TDP-43 yeast inh – rescues yeast growth from TDP-43 toxicity | AID 652104 | Potency, µM (top dose mostly 46.1 µM), hits mostly activators | TDP-43 expressing yeast growth rescue, BacTiter-Glo, 24 h | hit rate 1.8% among 410,000; note: nearly all actives have a fitted effect of over 50% in size
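Luminescence from BacTiter-Glo reports growth of TDP-43-expressing yeast after 24 hr at 30 deg C with compound. Cells were raffinose-pregrown to mid-log, then seeded in galactose medium at OD600=0.02.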
FUS yeast rescue – suppressors of FUS proteinopathy in yeast | AID 1347120 | S. cerevisiae FUS-expressing, growth rescue, OD600, 24 h | hit rate 0.24% among 390,000 | Potency, µM (highest dose often 76.6 µM), most hits filed as activators; note: nearly all actives have a fitted effect of over 55% in size
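Toxicity suppression screen in FUS-yeast. Cells induced with 2% galactose, starting OD 0.005, treated 24hr at 30C with compounds at multiple final concentrations; growth by OD600.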
Abeta rescue – restores growth of yeast expressing A-beta42 peptide | AID 1347071 | yeast expressing A-beta42, growth rescue, OD600, 48 h; response scale: 0% DMSO, 100% iron-clioquinol control | hit rate 0.063% among 410,000 | Potency, µM (doses to about 46.1 µM), most hits filed as activators; note: nearly all actives have a fitted effect of over 55% in size
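Yeast A-beta toxicity model in growth medium with pinned compounds, 48 h at 30 C; growth read as absorbance at 600 nm. Normalized to FeCl3/clioquinol equimolar mix (positive) and DMSO (negative).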
Mito fusion yeast – blocks mitochondrial division or promotes mitochondrial fusion. S. cerevisiae fusion-defective mutant growth rescue, CellTiterGlo 48 h. Potency, µM (doses to about 46.1 µM), usual class: activators. hit rate 0.23% among 320,000. AID 485298; note: nearly all actives have a fitted effect of over 45% in size
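Compounds are tested for their ability to restore growth of mitochondrial fusion-defective yeast strains at non-permissive 37C in YPEG medium over 48 hours. Viability is quantified by luciferase luminescence.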
Large screens that a line does not name were inactive. This is a sample that favours compounds with a hit; in the whole collection about 2.2% have one here. Calls come from the whole dose curve; as a rule, active = well fitted curve in the direction sought with a large enough effect; inconclusive = small, poorly fitted or top-dose-only effect, or another doubt; inactive = no such curve, though single readings can be large; an effect the other way counts as inactive or inconclusive.

Cc1ccccc1NC(=O)c1ccc2ccccc2c1	TDP-43 yeast inh inconclusive
COc1ccc(C(=O)C(C)OC(=O)C2CC3CCCC(C2)C3=O)cc1 (stereo not given)	none (no result: Mito fusion yeast)
c1ccc(CCNc2ccccc2)cc1	none (no result: aSyn yeast inh, TDP-43 yeast inh, FUS yeast rescue, Abeta rescue)
CCOC(=O)C1CCCN(C(=O)c2ccc3c(=O)n(Cc4ccccc4OC)c(=S)[nH]c3c2)C1 (stereo not given)	aSyn yeast inh inconclusive, FUS yeast rescue inconclusive
COc1cccc(C(=O)Nc2cccc(NC(=O)c3ccc(Cl)cc3Cl)c2)c1	TDP-43 yeast inh 11µM (no result: aSyn yeast inh, Mito fusion yeast)
O=C(NCc1nnc(SCC(=O)N2CCOCC2)o1)c1ccccc1	none (no result: Mito fusion yeast)
Cc1noc(-c2ccc(N3CCC(C)CC3)c([N+](=O)[O-])c2)n1	none (no result: aSyn yeast inh, Mito fusion yeast)
O=C(CSc1nnc(NC(=O)c2ccc(F)cc2)s1)NC1CCCC1	none
Cc1nc2ccc(Oc3ccccc3)cc2s1	none
Cc1ccc(S(=O)(=O)NCCC(=O)N2CCN(c3ccccc3)CC2)cc1C	TDP-43 yeast inh inconclusive (no result: Mito fusion yeast)
N#CN=c1snc(-c2ccccc2)n1-c1ccc(Br)cc1	none (no result: TDP-43 yeast inh, FUS yeast rescue, Abeta rescue, Mito fusion yeast)
Oc1ccccc1N1CCN(c2ncnc3scc(-c4ccc(F)cc4)c23)CC1	TDP-43 yeast inh 22µM, FUS yeast rescue inconclusive, Mito fusion yeast inconclusive
Oc1c(Br)cc(Br)cc1CNc1ccc(F)cc1	none
COc1ccc(NC(=O)CSCc2cnn(-c3ccccc3)c2-n2cccc2)cc1	TDP-43 yeast inh 16µM, FUS yeast rescue inconclusive (no result: aSyn yeast inh, Mito fusion yeast)
CN(C(=O)COC(=O)CSc1ccccc1)c1c(N)n(Cc2ccccc2)c(=O)[nH]c1=O	none (no result: Mito fusion yeast)
COc1ccc(CNC(=O)CSCc2cnn(-c3ccccc3)c2-n2cccc2)cc1	TDP-43 yeast inh inconclusive
C[C@@H]1CN([C@@H](C)CO)C(=O)c2cc(NC(=O)C3CCCCC3)ccc2O[C@@H](C)CCCCO[C@@H]1CN(C)Cc1ccncc1	none (no result: Mito fusion yeast)
Cc1cccc(NC(=O)Cn2cnc3ccc(S(=O)(=O)N4CCC(C)CC4)cc3c2=O)n1	FUS yeast rescue 35µM
O=C(NCc1ccccc1)c1cc(C2CCCN(C(=O)CCc3ccccc3)C2)on1 (stereo not given)	none (no result: Mito fusion yeast)
CCOC(=O)C1=NOC(C(C)=O)(C(=O)NC2CCCC2)C1 (stereo not given)	none (no result: aSyn yeast inh, TDP-43 yeast inh, Abeta rescue, Mito fusion yeast)
CCOC(=O)c1ccc(O)c(-n2cc3c(c2-c2ccccc2)c(=O)n(C)c(=O)n3C)c1	none (no result: Mito fusion yeast)
CCc1sc(C(=O)Nc2ccc(NC(C)=O)cc2)cc1C	none
Cn1cc(-c2cc3n(n2)CCC(=O)N3CCCC(=O)Nc2ccccc2F)c2ccccc21	FUS yeast rescue inconclusive (no result: aSyn yeast inh, Mito fusion yeast)
C=C(C)COc1ccc(-c2nc(N)ncc2-c2ccc(Br)cc2)c(O)c1	TDP-43 yeast inh 20µM
O=C(Nc1nnc(-c2ccco2)o1)c1ccc2ccccc2c1	Abeta rescue inconclusive, Mito fusion yeast 13µM (no result: FUS yeast rescue)
COc1ccc(CNC(=O)c2ccc3c(Cl)c4c(nc3c2)CCCC4)c(OC)c1	TDP-43 yeast inh 20µM (no result: aSyn yeast inh, Mito fusion yeast)
NC(=S)N/N=C/c1ccc(-c2ccccc2)o1	TDP-43 yeast inh 11µM, Abeta rescue inconclusive
Cc1c(C(=O)N(Cc2ccc(Cl)cc2)C2CCS(=O)(=O)C2)oc2ccccc12 (stereo not given)	aSyn yeast inh inconclusive, TDP-43 yeast inh inconclusive, FUS yeast rescue inconclusive, Mito fusion yeast 14µM
OCCN1CCN(c2ncnc3scc(-c4ccc(F)cc4)c23)CC1	none
COC(=O)c1ccc(/C=C(\C#N)C(=O)NC(C)c2ccccc2)cc1 (stereo not given)	aSyn yeast inh inconclusive, TDP-43 yeast inh 13µM
CCOc1ccc(N=C2SC(C(=O)Nc3ccccc3C#N)C(N)=C2C(=O)Nc2ccc(Cl)cc2)cc1 (stereo not given)	FUS yeast rescue 35µM
Cc1ccc(-c2c(C(=O)NCCc3ccc(Cl)cc3)oc(=O)c3ccccc23)cc1	FUS yeast rescue 16µM (no result: aSyn yeast inh, Mito fusion yeast)
O=C(Cc1cccs1)N(Cc1cccs1)C1(C(=O)NC2CCCC2)CCCCC1	TDP-43 yeast inh 20µM
Cc1ccc(S(=O)(=O)N2CCN(C(=O)COC(=O)c3cccc(Cl)c3)CC2)c(C)c1	TDP-43 yeast inh inconclusive
Cc1ccc(-n2ncc(C(=O)Nc3ccc4c(c3)OCO4)c2C2CCN(C(=O)OC(C)(C)C)CC2)cc1	FUS yeast rescue 28µM (no result: aSyn yeast inh, Mito fusion yeast)
C=CCc1cccc(/C=N/NC(=O)c2ccccc2Br)c1O	aSyn yeast inh inconclusive, TDP-43 yeast inh 16µM, Abeta rescue inconclusive
Fc1ccc(C2=CC(c3ccc(Br)o3)n3ncnc3N2)cc1 (stereo not given)	TDP-43 yeast inh 18µM (no result: FUS yeast rescue)
CCn1c2ccccc2c2cc(/C=N/n3cnnc3)ccc21	aSyn yeast inh inconclusive, TDP-43 yeast inh inconclusive
CCn1nc(C(=O)Nc2cccc3ccccc23)c(Cl)c1Cl	TDP-43 yeast inh 16µM
COc1ccccc1NC(=O)CSc1nnc(-c2cccc(Cl)c2)o1	TDP-43 yeast inh 18µM (no result: aSyn yeast inh, Mito fusion yeast)
c1ccc2c(c1)OCC(c1csc3ncnc(N4CCCC4)c13)O2 (stereo not given)	TDP-43 yeast inh 22µM
COc1cc(OC)cc(C(=O)NC(=S)NNC(=O)[C@H]2C[C@@H]2c2ccccc2)c1	Abeta rescue inconclusive
O=C(NCC(c1ccco1)N1CCc2ccccc21)c1ccccc1Br (stereo not given)	TDP-43 yeast inh 14µM
Cc1sc2nc(CSc3ccccc3)nc(N3CCOCC3)c2c1C	TDP-43 yeast inh 11µM
CCCCNC(=O)C[C@@H]1C[C@@]2(C(=O)OCC)CCCC=C2N(CCC2=CCCCC2)C1=O	TDP-43 yeast inh 35µM (no result: Mito fusion yeast)
CC(C)(C)C(=O)Nc1ccc(C(=O)N/N=C/c2ccccc2OC(=O)c2ccccc2)cc1	FUS yeast rescue inconclusive
O=C(CCNS(=O)(=O)c1ccc(Br)s1)N1CCN(c2ccccc2)CC1	aSyn yeast inh inconclusive, TDP-43 yeast inh 18µM
COc1ccc(C(=O)Oc2ccc(=O)n(-c3ccccc3)n2)cc1	TDP-43 yeast inh 14µM
CN(C)c1ccc(N=Cc2ccncc2)cc1	none (no result: TDP-43 yeast inh, FUS yeast rescue, Abeta rescue, Mito fusion yeast)
CC(CCc1ccccc1)NC(=O)c1nnc(Cc2ccc(Cl)cc2)o1 (stereo not given)	TDP-43 yeast inh 22.4µM
COC(=O)/N=C(/Cc1ccc(OC)cc1)c1ccc(OC)cc1	TDP-43 yeast inh 22µM
COc1ccc(OC(F)(F)F)cc1CC1(C)C(=O)Nc2ccc(-c3ccsc3)cc21 (stereo not given)	TDP-43 yeast inh 14µM (no result: Mito fusion yeast)
COC(=O)c1cccc2c1-c1ccccc1/C2=N\NC(N)=O	none
Cc1cccc(NC(=S)/N=C(\N)Nc2nc(C)c3ccccc3n2)c1	TDP-43 yeast inh 20µM, Abeta rescue inconclusive
CCOC(=O)c1ccc(C(=O)OCC)c(NC(=S)Nc2ccc([N+](=O)[O-])cc2OC)c1	TDP-43 yeast inh 18µM, Mito fusion yeast inconclusive
C=CCN1C(=O)[C@@H](CC(=O)NCCCOCCCC)[C@]2(C(=O)OC)CCCCC=C12	none (no result: aSyn yeast inh, TDP-43 yeast inh, Abeta rescue, Mito fusion yeast)
Cc1c(C(=S)Nc2ccccc2)cnn1-c1ccc([N+](=O)[O-])cc1	TDP-43 yeast inh 13µM (no result: FUS yeast rescue)
CCCOC(=O)c1cccc(Nc2nc(C(=O)OCC)nc3ccccc23)c1	TDP-43 yeast inh 22µM (no result: aSyn yeast inh, Mito fusion yeast)
COc1ccccc1CN1CC(C(=O)NCc2cc(C(C)C)no2)CCC1=O (stereo not given)	none
CC1(Cc2ccccc2OC(F)(F)F)C(=O)Nc2ccc(S(=O)(=O)NC3CCCCC3)cc21 (stereo not given)	none (no result: Mito fusion yeast)
Cc1c(C(=O)OCC(=O)Nc2ccc(N3CCOCC3)cc2)oc2ccccc12	none
Cc1ccc(OCC(=O)Nc2ccc3nc(SCC(=O)N4CCOCC4)sc3c2)cc1C	none (no result: aSyn yeast inh, Mito fusion yeast)
Cc1cc(C)cc(-n2ccnc(NCc3ccc(F)cc3)c2=O)c1	TDP-43 yeast inh inconclusive (no result: aSyn yeast inh, Mito fusion yeast)
